Screening data deposited in PubChem by National Center for Advancing Translational Sciences (NCATS).
BCR signal inh: qHTS Assay to Find Inhibitors of Chronic Active B-Cell Receptor Signaling. ABC-DLBCL IkBa-CBG/CBR reporter, luminescence ratio, 4 h. Potency, µM (titrated, usually from 46.1 µM), for inactives: top-dose activity change, negative = inhibition, most hits filed as inhibitors. hit rate 0.05% among 340,000; active means well fitted inhibition curve with a large enough effect in the signal ratio, with a control signal flat, not every such curve was filed as active; inconclusive means small, poorly fitted or top-dose-only effect, or effect the other way, or a change in a side signal; the % refers to the signal ratio;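 further: plate controls were basal doxycycline-induced cells for no effect and cells given 10 µM MG132 for full effect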
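Concentration-response series (up to 46 uM) were applied to TMD8 dual-reporter cells for 4 h at 37C with doxycycline. Green/red ratio, after filter-overlap correction, defined %Activity; red signal alone was normalised to basal cells and zero luminescence.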
aSyn yeast inh: qHTS of alpha-syn Inhibitors | Yeast expressing alpha-synuclein, growth rescue, BacTiter-Glo, 24 h | Potency, µM (top dose mostly 46.1 µM), without a hit: at the top dose growth rescue (activation), most hits filed as activators | hit rate 0.14% among 370,000 | AID 652106, 2013; further: % of control where 0% means no effect; nearly all actives have a fitted effect of over 65% in size
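Readout is rescue of growth in alpha-synuclein-expressing yeast, so inhibitors of toxicity appear as activators. Growth after 24 hr at 30 deg C in galactose medium is quantified by luminescence.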
uPA generation: qHTS for Inhibitors of Cell Surface uPA Generation. cell surface uPA generation assay, qHTS. Potency, µM (doses to about 38.3 µM), for inactives: at the highest dose activity change, negative = inhibition, hits mostly inhibitors. hit rate 0.31% among 330,000; active means well fitted inhibition curve with a large enough effect; inconclusive means small, poorly fitted or top-dose-only effect; inactive means no such curve, though single readings can be large or run the other way; tested in mouse RAW 264.7 cells; further: on the % scale 0 is the no-effect control and ±100 the full control effect; nearly all actives have a fitted effect of over 55% in size
FUS yeast rescue: qHTS for Suppressors of FUS Proteinopathy: Primary screen using FUS-linked yeast assay; S. cerevisiae FUS-expressing, growth rescue, OD600, 24 h; hit rate 0.24% among 390,000; Potency, µM (top dose mostly 76.6 µM), most hits filed as activators;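 further: plate controls were DMSO vehicle for no effect and reference control for full effect; nearly all actives have a fitted effect of over 55% in size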
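Quantitative HTS measuring growth restoration of FUS-toxic yeast. Galactose-induced cells (OD 0.005) were exposed 24hr at 30C to compounds at several concentrations, then absorbance at 600 nm was recorded.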
Abeta yeast res: qHTS for compounds that reverse cellular toxicity of Amyloid beta (A-beta) peptide in yeast: Primary Screen; yeast expressing A-beta42, growth rescue, OD600, 48 h; response scale: 0% DMSO, 100% iron-clioquinol control; Potency, µM (titrated, usually from 46.1 µM), most hits filed as activators; hit rate 0.063% among 410,000; further: nearly all actives have a fitted effect of over 55% in size
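Yeast A-beta toxicity model in growth medium with pinned compounds, 48 h at 30 C; growth read as absorbance at 600 nm. Normalized to FeCl3/clioquinol equimolar mix (positive) and DMSO (negative).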
TDP-43 yeast inh: qHTS of TDP-43 Inhibitors | TDP-43 expressing yeast growth rescue, BacTiter-Glo, 24 h | Potency, µM (highest dose often 46.1 µM), without a hit: at the highest dose growth rescue (activation), actives largely listed as activators | hit rate 1.8% among 410,000; further: % of control where 0% means no effect; nearly all actives have a fitted effect of over 50% in size
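Growth rescue of TDP-43-toxic yeast measured as ATP luminescence (BacTiter-Glo). Cells grown to mid-log in raffinose, induced in galactose at OD600=0.02, exposed to compound 24 hr at 30 deg C.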
Numbers without * were called inactive; i = inactive; ? = inconclusive; . = no result given. Most compounds without a hit are left out; they make up all but 2.3% or so of the library. Unless noted, the call rests on the fitted dose curve; in most records, active means well fitted curve in the direction sought with a large enough effect; inconclusive means small, poorly fitted or top-dose-only effect, or another doubt; inactive means no such curve, though single readings can be large; an effect the other way counts as inactive or inconclusive. Potency means the concentration at half of the fitted maximal effect.

SMILES | BCR signal inh | aSyn yeast inh | uPA generation | FUS yeast rescue | Abeta yeast res | TDP-43 yeast inh
COc1ccc2nc(SCC(=O)NC(C)C)[nH]c2c1 | 0.3% | 2.0% | 1.1% | i | i | -0.2%
O=C1CCCCCN1C(=O)c1ccccc1 | . | -1.1% | 0.0% | i | i | -16.4%
CC(C)N(C)c1ncnc2c1ncn2[C@H]1CN(Cc2ccccc2)C[C@@H](CO)O1 | . | 3.2% | . | i | i | 19.8%
CCC1CCCCN1CCCNC(=O)C1CCN(Cc2nc(-c3ccc(Cl)cc3)oc2C)CC1 (stereo unspecified) | ? | 1.2% | 10µM* | i | i | -6.3%
CN(c1ccccc1C(=O)Nc1ccc2c(c1)n(C)c(=O)n2C)S(C)(=O)=O | ? | -2.1% | -7.5% | i | i | -10.4%
CCOC(=O)c1sc(=S)n(-c2ccc(OC)cc2)c1C | ? | -1.3% | -3.7% | i | i | 20µM*
Cc1c(C(=O)N2CCN(S(=O)(=O)c3cc(F)ccc3F)CC2)oc2ccccc12 | 0.4% | 8.5% | -12.2% | i | i | 14.1µM*
COc1cccc(/C=C/c2nc(C#N)c(N3CCCCC3)o2)c1 | . | . | . | i | i | 15.8µM*
COc1ccc(NC(=O)c2cc(S(=O)(=O)NCC3COc4ccccc4O3)ccc2F)cc1 (stereo unspecified) | ? | 6.2% | -11.4% | ? | i | 35.5µM*
O=S(=O)(c1ccc(N=C2NN=C(c3cc(F)ccc3F)CS2)cc1)N1CCOCC1 | -7.5% | -13.7% | -10.5% | ? | i | -12.8%
CCOc1ccc2nc(NC(=O)c3cccc(N4C(=O)CCC4=O)c3)sc2c1 | . | -0.9% | . | i | i | 6.6%
CC(Oc1ccccc1)C(=O)Nc1nnc(S(=O)(=O)N2CCCCCC2)s1 (stereo unspecified) | 9.9% | -21.4% | 14.1% | i | i | 20µM*
COc1cc(/C=C(/C#N)C(=O)NCc2ccccc2)cc(OC)c1OC | ? | ? | ? | i | i | 20µM*
CCNc1nc(NCC)n2c(SC(C)C(=O)c3ccc(C)cc3)nnc2n1 (stereo unspecified) | -7.3% | -8.3% | -3.6% | . | i | 14.3%
O=C(CSCC(=O)N1CCCCC1)Nc1nc(-c2ccc(Cl)s2)cs1 | 4.0% | -11.7% | -24.9% | i | i | 20µM*
c1coc(C2Nc3ccccc3C3OCCC23)c1 (stereo unspecified) | 6.0% | 7.3% | -4.8% | i | ? | ?
CC(=O)c1ccc2c(c1)N(Cc1ccccc1)C(=O)C(C)S2 (stereo unspecified) | . | 6.6% | . | i | i | 0.0%
O=C(NCc1ccco1)c1noc2c1CCCC2 | 0.6% | 0.4% | . | i | i | -9.2%
COc1nnc(-c2ccc(N3CCCCC3)c(NC(=O)C3CCCCC3)c2)c2ccccc12 | -30.3% | 0.2% | 3.1% | . | i | -21.7%
Cn1c(CO)c(-c2ccccc2)c2cc([N+](=O)[O-])ccc21 | -0.6% | -5.5% | 2.5% | i | i | 14.1µM*
CCOC(=O)Nc1ccc2c(c1)N(C(=O)CCN(C)C)c1ccccc1S2 | ? | 13.0% | -8.8% | i | i | 20µM*
O=S(=O)(Nc1cccc(-c2ccc3nncn3n2)c1)c1cccc(F)c1 | ? | -2.7% | -8.2% | i | i | 4.9%
Cc1ccccc1N(C)S(=O)(=O)c1nnc(NC(=O)c2ccccc2F)s1 | 15.9% | 3.4% | 4.1% | i | i | 12.6µM*
O=[N+]([O-])c1ccc(Nc2ccccc2F)nc1 | ? | -0.7% | ? | i | i | 17.8µM*
NC(=O)Nc1ccc(Nc2ccccc2)cc1 | -0.4% | -2.2% | -14.1% | i | i | 21.6%
SMILES | BCR signal inh | aSyn yeast inh | uPA generation | FUS yeast rescue | Abeta yeast res | TDP-43 yeast inh
O=C(NCC1CCCO1)C(c1cccs1)N(Cc1cccs1)C(=O)c1ccc(-c2ccccc2)[nH]1 (stereo unspecified) | ? | -3.6% | -7.7% | 35.5µM* | i | 8.7%
CCCN1C(=O)/C(=C/c2ccc3c(c2)OCO3)NC1=S | 3.5% | -7.2% | -29.5% | i | ? | 14.1µM*
Cn1c(SCc2cccc([N+](=O)[O-])c2)nc2ccccc2c1=O | -0.4% | 6.7% | -6.5% | . | i | -3.0%
Cc1cc(C)cc(N2C(=O)CC(Sc3ccccc3C(=O)O)C2=O)c1 (stereo unspecified) | -12.2% | -75.4% | -2.1% | i | i | 22.4µM*
Cc1ccc(C(C)C)c(OCC(=O)Nn2c(C)nc3ccccc3c2=O)c1 | ? | 5.0% | 16.9% | i | i | 14.1µM*
O=C(O)c1ccc(Nc2ccc(F)c(F)c2)c([N+](=O)[O-])c1 | 6.3% | 6.5% | -1.5% | i | i | 11.2µM*
Cc1ccc(Cl)cc1-n1ncc2c(NC3CCCCCC3)ncnc21 | 0.9% | . | . | i | i | 14.1µM*
Nc1nc(Cl)cc(Nc2ccccc2Cl)n1 | ? | -13.3% | -26.7% | i | i | 21.6%
CCOC(=O)c1sc(=S)n(-c2ccc(Cl)cc2)c1C | ? | 0.5% | 5.6% | i | i | 25.1µM*
O=C(c1cccc(S(=O)(=O)N2CCCC2)c1)N1CCCc2ccccc21 | 3.2% | 0.9% | -0.8% | i | i | 1.1%
CCN1C(=O)[C@H]2[C@@H](c3ccc(-c4ccc(OC)cc4)c(OC)c3)N[C@@](CC(C)C)(C(=O)OC)[C@H]2C1=O | 4.8% | 1.0% | 5.9% | i | i | 17.1%
Cc1nonc1C(=O)N/N=C/c1ccc([N+](=O)[O-])o1 | ? | 6.9% | ? | i | i | 0.0%
N#CCC(=O)Nc1ccc(C(F)(F)F)cc1N1CCOCC1 | ? | 5.5% | 0.2% | i | i | 1.8%
CCn1c(CC(=O)Nc2ccc(C)c(Cl)c2)nnc1SCC(=O)Nc1nc(C)cs1 | 5.1% | 9.3% | 4.8% | i | i | -21.5%
Cc1ccc2nc(N3CCN(C(=O)C4COc5ccccc5O4)CC3)sc2c1 (stereo unspecified) | ? | . | . | i | i | 20µM*
CCn1c(COc2ccc(C)cc2)nc2ccccc21 | 8.2% | 5.6% | 1.6% | i | i | 11.2µM*
N#C/C(=C(/O)COC(=O)Cc1c[nH]c2ccccc12)c1nc2ccccc2[nH]1 | 0.5% | -0.5% | 2.6% | 35.5µM* | ? | -0.1%
COc1ccc(-c2csc3nc[nH]c(=O)c23)cc1OC | -11.6% | -2.8% | -6.2% | i | i | -11.9%
